CYP2C19 inhib: blocks human cytochrome P450 2C19; P33261; actives 21% (n = 96,000); inhibition, % at 5 µM; CYP2C19 Supersomes, luciferin-H EGE luminescence, 30 min;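 active = CYP2C19 inhibition above a set limit at 5 µM in the primary screen, cut at about 50% in these data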
Target sequence (P33261 whole entry, looked up): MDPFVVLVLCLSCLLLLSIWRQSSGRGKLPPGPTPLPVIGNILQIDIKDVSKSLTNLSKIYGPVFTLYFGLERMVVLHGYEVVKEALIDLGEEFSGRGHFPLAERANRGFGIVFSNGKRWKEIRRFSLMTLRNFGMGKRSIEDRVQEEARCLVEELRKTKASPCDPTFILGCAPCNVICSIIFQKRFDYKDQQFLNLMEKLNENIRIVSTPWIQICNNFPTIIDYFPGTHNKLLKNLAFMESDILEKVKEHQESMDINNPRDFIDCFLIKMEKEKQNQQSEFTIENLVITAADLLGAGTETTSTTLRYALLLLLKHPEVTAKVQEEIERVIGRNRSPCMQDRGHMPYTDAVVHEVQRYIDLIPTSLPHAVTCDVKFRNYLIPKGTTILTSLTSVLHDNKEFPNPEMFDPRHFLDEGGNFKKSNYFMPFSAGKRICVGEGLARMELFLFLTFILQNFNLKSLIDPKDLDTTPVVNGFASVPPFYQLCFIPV
CYP2C19 act: activators of human cytochrome P450 2C19; AID 1025; P33261; 96,000 tested, under 10 active; activation factor at 5 µM; recombinant CYP2C19, luciferin-H EGE luminescence; stronger effect = higher value; 0 = fully inhibited enzyme, 1 = untreated enzyme;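 active = activation factor of at least 2 at 5 µM in the primary screen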
Pyk2 oligo antag: antagonists of human Pyk2 oligomerization; Q14289; Q293 cells, Pyk2 FERM NanoBiT luminescence; stronger effect = lower value; z-score (the deposit names both 25 µM and 10 µM); actives 0.83% (n = 99,000); AID 1347419;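 active = Z-score of -3 or lower, scaled per plate to the spread of control and sample wells; inactive = z-score above -3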;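 note: negative z-score means lost luminescence so less FERM oligomerization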
CYP2C9 inh: human CYP2C9 inhibition; P11712; CYP2C9 Supersomes, luciferin-H conversion, luminescence; inhibition, % at 5 µM; actives 20% (n = 96,000);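 active = blocking of liver enzyme CYP2C9 beyond about 50% at 5 µM, limit read from the data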
CYP2C9 activ: increases human cytochrome P450 2C9 activity; P11712; recombinant CYP2C9, luciferin-H conversion, luminescence; stronger effect = higher value; factor 1 = untreated enzyme, 0 = blocked; activation factor at 5 µM; actives 1.4% (n = 96,000);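 active = activation factor of 2 or more for CYP2C9 at a 5 µM dose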
Large screens that a line does not name were inactive. This is a sample that favours compounds with a hit; in the whole collection about 28% have one here.

CN(C)S(=O)(=O)c1ccc(-c2ccccc2)cc1	none
CC(CC(=O)O)CC1=NS(=O)(=O)c2ccccc2N1 (stereo not drawn)	none
CCSC1=NC2(CCCCC2)Nc2sc3c(c21)CCCC3	CYP2C19 inhib 62.7, CYP2C9 inh 74.5
c1ccc(Cc2nnc(N3CCOCC3)c3ccccc23)cc1	none
Cc1ccc(Nc2ncccc2C(=O)NCc2cccs2)c(C)c1	none
COc1ccc(N(C(=O)COc2ccccc2)C2C=CS(=O)(=O)C2)cc1 (stereo not drawn)	none
COc1ccccc1C1(O)CC2CCC(C1)N2S(=O)(=O)c1ccc(C(C)=O)cc1 (stereo not drawn)	none
O=C(c1ccccc1F)N1CCN(c2ccccc2F)CC1	CYP2C19 inhib 68
Cc1cc(Cl)c2c(c1)[C@]1(C(=O)N2)[C@@H]2C(=O)N(Cc3ccccc3)C(=O)[C@@H]2[C@@H]2CCCN21	none
CCc1c(C)nc(N)nc1OCC(F)(F)C(F)F	none
COc1cccc(/C=N/n2c(N)c(S(=O)(=O)c3cccs3)c3nc4ccccc4nc32)c1	none
O=c1ccn(-c2cccc(C(F)(F)F)c2)nc1-c1ccn(-c2cccc(Cl)c2)n1	CYP2C9 inh 52
O=C(CN(Cc1ccco1)C(=O)c1cc(=O)[nH]c2ccccc12)Nc1ccccc1Br	none (no result: CYP2C19 inhib, CYP2C19 act, CYP2C9 inh, CYP2C9 activ)
O=C1CNC(=O)/C1=C/c1ccc(O)cc1	none
O=C(Nc1ccc(Cl)cc1)[C@@H]1[C@@H]2C(=O)N(c3ccc(Cl)cc3)C(=O)[C@@H]2[C@H]2C=CC=NN21	CYP2C9 inh 59.0
Cc1cccc(OC(C)C(=O)N(Cc2cccs2)C2CCS(=O)(=O)C2)c1C (stereo not drawn)	CYP2C19 inhib 95
O=C(c1ccccc1C(=O)N1CCN(c2ccccc2F)CC1)N1CCN(c2ccccc2F)CC1	CYP2C19 inhib 70, CYP2C9 inh 89
Cc1ccc(-c2noc(CN(C(=O)c3cccs3)C(C)C)n2)cc1	CYP2C9 inh 74.5
c1ccc(Cc2nn[nH]n2)cc1	none
COc1ccc(NC(=O)Cn2nc(C(F)(F)F)c3c2CCCC3)c(OC)c1	CYP2C19 inhib 74.6
CC1CN(S(=O)(=O)c2ccccc2)CC(C)O1 (stereo not drawn)	none
CN1CCc2nc(NC(=O)c3cccc(OC(F)F)c3)sc2C1	none
COc1ccc(CONS(=O)(=O)c2ccc(NC(C)=O)cc2)cc1Cl	CYP2C19 inhib 52.8
Cc1ccc2nc(SCc3nnc(-c4ccccc4)o3)[nH]c2c1	CYP2C9 inh 51
Cn1c(CCNC(=O)c2ccco2)nc2cc(NS(=O)(=O)c3ccc(Cl)cc3)ccc21	CYP2C19 inhib 88.9, CYP2C9 inh 98.2
COc1ccc(CNc2oc(COc3ccc(Cl)cc3)nc2C#N)cc1	none
O=C(CSc1ncn[nH]1)NCCc1ccccc1	none
CCOC(=O)Nc1sc2nc(C)cc(C)c2c1-n1cccc1	CYP2C9 inh 65.6
O=C1C(Cl)=C(N2CCCCC2)C(=O)N1c1ccccc1Cl	none
O=C(CSC1=NCCN1)C1COc2ccccc2O1 (stereo not drawn)	CYP2C19 inhib 61, CYP2C9 inh 67
CCCSc1nnc(Nc2ccccc2C)s1	none
N#Cc1c(N2CCOCC2)nc(-c2ccco2)c2c1CCCC2	CYP2C9 inh 67
CC1(C)NC(=O)N(CNc2cc(Cl)ccc2Cl)C1=O	CYP2C19 inhib 88.3, CYP2C9 activ 3.1
CCc1nnc(NC(=O)CSc2nnc(-c3ccccc3O)n2-c2ccc(C)cc2C)s1	Pyk2 oligo antag -3.78
Cc1cccc(NC2(C(F)(F)F)N=C(c3ccccc3)NC2=O)n1 (stereo not drawn)	none
Nc1cc(Cl)ccc1Oc1ccc2ccccc2c1	CYP2C19 inhib 70.9
Cc1c(Br)cc(C(=O)N2CCN(CCO)CC2)c(C)c1C	none
Cc1ccc(OCC(=O)N2CCN(C(=O)CCC3CCCC3)CC2)cc1	CYP2C19 inhib 56, CYP2C9 inh 56
CCN(CC)c1nc(C#N)cc(-c2ccc(OC)cc2)n1	none
CCn1c(=O)c2c(nc(SCC(=O)NCC3CCCO3)n2C)n(C)c1=O (stereo not drawn)	none
O=C(c1ccccc1)N1CCc2ccccc21	none
Cn1cnnc1SCC(=O)Nc1ccc2nc(SCc3cccc4ccccc34)sc2c1	CYP2C19 inhib 59
CCn1c(C(=O)NCc2cccnc2)cc2sc(Cl)cc21	CYP2C19 inhib 99, CYP2C9 inh 90
Clc1ccc(OCc2nnc(-c3ccccc3Br)o2)cc1	CYP2C19 inhib 96
Cc1cccc(NC(=S)NN2CCN(C)CC2)c1C	none
O=c1ccc(Oc2nc(N3CCOCC3)nc(N3CCOCC3)n2)nn1-c1ccccc1	none
CC(=O)c1c(N2CCOCC2)nc(=S)n(-c2ccc([N+](=O)[O-])cc2)c1C	none
COc1ccc(F)cc1S(=O)(=O)N1CCC(C(N)=O)CC1	CYP2C9 activ 2.4
O=C(c1ccco1)N1CCCC(c2nc(-c3ccc(S(=O)(=O)NCc4ccccc4)cc3)no2)C1 (stereo not drawn)	none (no result: CYP2C19 inhib, CYP2C19 act, CYP2C9 inh, CYP2C9 activ)
Cc1cc(N2CCN(c3ccccc3)CC2)nc(-n2nc(C)cc2C)n1	CYP2C19 inhib 60, CYP2C9 inh 90
N#Cc1nc(Cc2ccccc2)oc1NCc1cccnc1	none (no result: CYP2C19 inhib, CYP2C19 act, CYP2C9 inh, CYP2C9 activ)
CCCN(CC(=O)c1cc(C)n(C)c1C)S(=O)(=O)c1cccc(C(F)(F)F)c1	CYP2C19 inhib 75.8
COc1ccc(C(=O)n2c(-c3ccco3)nc3ccccc32)cc1	CYP2C19 inhib 54, CYP2C9 inh 61
CC(C)CC(=O)NC(=S)Nc1ccc(NC(=O)c2cccs2)cc1	none
CCCCNS(=O)(=O)c1ccc2nc(SCC(=O)c3ccc(C#N)cc3)[nH]c2c1	CYP2C19 inhib 74.5, CYP2C9 inh 88.1
CC(=O)c1ccc(OCC(O)CN2CCN(c3ccccn3)CC2)cc1 (stereo not drawn)	none (no result: Pyk2 oligo antag)
Cc1cc(C(=O)CSc2nnc(-c3cccs3)o2)c(C)n1-c1ccccc1	CYP2C19 inhib 66, CYP2C9 inh 89
O=C(Nc1cccc2ccccc12)N1CCN(c2ccccc2)CC1	Pyk2 oligo antag -3.82
O=S(=O)(Cc1ccccc1)N1CCN(Cc2ccc3c(c2)OCO3)CC1	CYP2C19 inhib 91, CYP2C9 inh 54
COc1ccc(OCCOC(=O)c2cccc(-n3cnnn3)c2)cc1	CYP2C19 inhib 66, CYP2C9 inh 58
O=C(NCc1ccccc1)c1cccc(COc2cccc(Cl)c2)c1	none
Cc1cc(NCCO)nc(N2CCOCC2)n1	none
O=c1[nH]c(=O)n(CCO)c2nnn(Cc3ccccc3)c12	none
COc1ccc(-c2cc(C(F)(F)F)n3nc(C(=O)NCc4ccco4)cc3n2)cc1OC	CYP2C19 inhib 76, CYP2C9 inh 69
CN1C2C=C(N(CCc3c[nH]c4ccccc34)C(=O)c3ccc(Cl)cc3)CC1CC2 (stereo not drawn)	none
N/N=c1\sc2ccccc2n1-c1ccccc1	none
Cc1ccc2c(CC(=O)NCc3ccco3)coc2c1C	CYP2C19 inhib 99
CSc1cccc(NS(=O)(=O)c2ccccc2)c1	CYP2C9 inh 66
Cc1cc(C)c2c(=O)n(CC(=O)NCCCN3CCN(c4ccccc4F)CC3)sc2n1	CYP2C9 inh 65 (no result: Pyk2 oligo antag)
CC(C)NC(=O)CC(=O)N/N=C/c1ccc(F)cc1	none
O=C(Cc1ccccc1F)Nc1nc(-c2cccs2)cs1	CYP2C19 inhib 93.6, CYP2C9 inh 99.1
CCCn1c(NC(=O)c2ccc(Br)cc2)nc2ccccc21	none
